This note sets out measurements from PubChem BioAssay (NCI).

A short description of test [1]: NCI Yeast Anticancer Drug Screen. Data for the rad50 strain (AID 155).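 Also: 0% = growth of vehicle-only cultures of the same strain.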 To be noted: S. cerevisiae rad50 strain growth inhibition; at 50.0 µM; active compounds read high. Put shortly: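 Growth of the mutant yeast was measured after compound exposure and referenced to vehicle-treated cultures.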
Test [2] is described as follows: NCI Yeast Anticancer Drug Screen. Data for the mec2-1 strain (AID 157). To be noted: S. cerevisiae mec2-1 strain, at 50.0 µM, active compounds read high. Put shortly: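 Test agents were screened against the mec2-1 yeast strain, with defined DNA repair or cell cycle alteration. Growth was scored as inhibition against vehicle-only controls.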
A short description of test [3]: NCI Yeast Anticancer Drug Screen. Data for the sgs1 mgt1 strain (AID 161).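 Also: 0% = growth of cultures given vehicle only.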 To be noted: S. cerevisiae sgs1 mgt1 strain, at 50.0 µM, active compounds read high. The method in brief: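 Test agents were incubated with a DNA-repair-mutant yeast strain. Growth was then read and compared against vehicle-treated controls.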
Test [4] can be described thus: NCI Yeast Anticancer Drug Screen. Data for the cln2 rad14 strain (AID 165).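 Also: 0% = growth equal to vehicle treated cultures.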 To be noted: S. cerevisiae cln2 rad14 strain, at 50.0 µM, active compounds read high. Put shortly: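 Growth of compound-exposed yeast (cln2 rad14 genotype) measured and expressed as inhibition relative to vehicle.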
The nature of test [5]: NCI Yeast Anticancer Drug Screen. Data for the bub3 strain (AID 167). To be noted: S. cerevisiae bub3 mutant strain, at 50.0 µM, active compounds read high. Put shortly:
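Whole-cell yeast assay. The mutant strain was incubated with compounds, and growth inhibition was determined by comparison with vehicle-treated cells.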

Test [6] can be described thus: NCI Yeast Anticancer Drug Screen. Data for the mlh1 rad18 strain (AID 175). To be noted: S. cerevisiae mlh1 rad18 strain growth inhibition; at 50.0 µM; active compounds read high. The method in brief:
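In this whole-cell yeast screen, a strain with altered DNA damage repair is challenged with compound, and its growth is measured against matched vehicle-treated controls.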

Molecules are shown by their SMILES. This is part of a sample that, as a whole, favours compounds with a hit. Of some 79,000 tested, about 15% had one in any assay. A number with no mark means an inactive call. Active and inactive are the calls of the source. Rule as the data show it: active = growth inhibition above about 70%; inactive = the rest.

For `CC(=O)O[C@@H]1C[C@]2(C)[C@@H](C(C)=O)CC[C@H]2[C@@H]2CCC3=CC(=O)CC[C@]3(C)[C@H]21`, the growth inhibition was -7.5% in test [1]; -8.25% in test [2]; -23% in test [3]; 11.4% in test [4]; -10.4% in test [5]; 13.2% in test [6].
Consider `CCC(CC)C(O)CCCN(C)C` (stereo not given), for which the growth inhibition is 33.6% in test [1]; 21.8% in test [2]; 31.2% in test [3]; 12.8% in test [4]; 1.65% in test [5]; 24.1% in test [6].
Regarding `CC(C)C(C(N)=O)C(C)C`, the growth inhibition in test [1] is 3.6%; in test [2], -6.4%; in test [3] it was -3.65%; in test [4], 10.7%; in test [5], 0%; in test [6] it was -1.2%.
As to `CCC(/C=N\NC(=O)CCCC(=O)N/N=C/C(CC)CC)CC`, the growth inhibition is -0.5% in test [1]; -8.5% in test [2]; -18.6% in test [3]; 5.65% in test [4]; 5.8% in test [5]; -0.35% in test [6].
As to `CCN(CC)CCCNc1cc(OC)c(Cl)c2cccnc12`, the growth inhibition is 22.2% in test [1]; 9.1% in test [2]; 38% in test [3]; 35.9% in test [4]; -19.8% in test [5]; 28.7% in test [6].
Regarding `Clc1ccc2ccccc2n1`, the growth inhibition in test [1] is 15.1%; in test [2], -1.65%; in test [3] it was -6.4%; in test [4], -23.1%; in test [5] it was 9.8%; in test [6] it was -8.15%.
`Cc1ccc(Cl)cc1NC(=O)Nc1cc(Cl)c(Cl)cc1C`: the growth inhibition was 3.55% in test [1]; 45% in test [2]; 43.5% in test [3]; -2.5% in test [4]; 45.9% in test [5]; 33.3% in test [6].
For the molecule `CN(Nc1c([N+](=O)[O-])cc([N+](=O)[O-])cc1[N+](=O)[O-])c1ccc2ccccc2c1`, the growth inhibition in test [1] is 14.2%; in test [2], 7.3%; in test [3], 21.4%; in test [4], 24.2%; in test [5], 7.2%; in test [6] it was 8.35%.
Turning to `SCc1ccc(-c2ccc(CS)cc2)cc1`, the growth inhibition is 4.65% in test [1]; 2.55% in test [2]; 40% in test [3]; 39.8% in test [4]; 39.1% in test [5]; 23.3% in test [6].
`NCCN(Cc1ccccc1)C1CC1`: the growth inhibition was 5.4% in test [1]; -33.6% in test [2]; 9.35% in test [3]; 15.3% in test [4]; -16.2% in test [5]; -1.05% in test [6].
As for `O=C(c1ccccc1)c1cc[n+]([O-])cc1`, the growth inhibition was -5.6% in test [1]; -11.8% in test [2]; -18% in test [3]; -16.9% in test [4]; -8.7% in test [5]; 12.7% in test [6].
With `CC(=N\N=C(c1ccccc1)c1ccccc1)/C(C)=N/N=C(c1ccccc1)c1ccccc1`, the growth inhibition was -22.1% in test [1]; -8.15% in test [2]; -13.8% in test [3]; -9% in test [4]; -1.15% in test [5]; -17.8% in test [6].
For the molecule `CN(C)S(=O)(=O)C(C(=O)Nc1ccccc1)c1ccccc1` (stereo not given), the growth inhibition in test [1] was -1.15%; in test [2], 13.8%; in test [3], 3%; in test [4], -34.7%; in test [5] it was -5.95%; in test [6] it was -10.5%.
As to `O=C(O)Cc1ccc2ccccc2c1Br`, the growth inhibition was -8.5% in test [1]; 13.1% in test [2]; 1.8% in test [3]; 22.8% in test [4]; -8.6% in test [5]; 14.3% in test [6].
As for `O=S(=O)(Nc1nccs1)c1ccc(NCc2c3ccccc3nc3ccccc23)cc1`, the growth inhibition is 62.2% in test [1]; 54.7% in test [2]; 42.3% in test [3]; 30% in test [4]; 17.7% in test [5]; 49.5% in test [6].
Consider `CC(=O)Nc1ccc(C2CC(c3ccc([N+](=O)[O-])cc3)=Nc3ccccc3S2)cc1` (stereo not given), for which the growth inhibition is 32.8% in test [1]; 24.6% in test [2]; 34.1% in test [3]; 17.6% in test [4]; 13.9% in test [5]; 49.9% in test [6].
Regarding `O=S(=O)(Cc1ccccc1)C(I)c1ccccc1` (stereo not given), the growth inhibition was 82.2% (active) in test [1]; 55.9% in test [2]; 65.5% in test [3]; 51% in test [4]; 60.7% in test [5]; 73% (active) in test [6].
For `O=C(Nc1ccc(Cl)cc1[N+](=O)[O-])Oc1ccc(-c2ccccc2)cc1Cl`, the growth inhibition in test [1] was 99.5% (active); in test [2] it was 99.7% (active); in test [3], 99.7% (active); in test [4], 99% (active); in test [5] it was 99.4% (active); in test [6] it was 99.7% (active).
Consider `CC(=O)Nc1cc2c(cc1Cl)[nH]c(=O)c1ccccc12`, for which the growth inhibition in test [1] was 8.1%; in test [2], -10.9%; in test [3], -19.8%; in test [4], -3.25%; in test [5], 11.4%; in test [6] it was 7.5%.
For `CC(C)CCCC(C)C1CCC2C3CC=C4CC(OC(=O)C56C=CC(=O)C5C5C=CC6CC5)CCC4(C)C3CCC12C` (stereo not given), the growth inhibition was 11.4% in test [1]; 21.6% in test [2]; -1.2% in test [3]; 2.25% in test [4]; 1.65% in test [5]; 20.9% in test [6].
